Paper PMC7862700, “An all-to-all approach to the identification of sequence-specific readers for epigenetic DNA modifications on cytosine”

What was measured:
Assay in all cases: DAPPL (digital affinity profiling via proximity ligation, sequencing); 10 mM Tris-HCl pH 7.5, 50 mM NaCl, 1 mM DTT, 4% glycerol, room temperature, 30 min; GST-TFs on glutathione beads, 16-mer random dsDNA library, 0.1% formaldehyde crosslink after washing; high values mean tight binding
FLI1 = molecular target: T1, FLI1 (Homo sapiens, UniProt Q01543 1-452); conditions: protein: recombinant; tags: N-terminal GST; dsDNA, one strand shown
T1 sequence: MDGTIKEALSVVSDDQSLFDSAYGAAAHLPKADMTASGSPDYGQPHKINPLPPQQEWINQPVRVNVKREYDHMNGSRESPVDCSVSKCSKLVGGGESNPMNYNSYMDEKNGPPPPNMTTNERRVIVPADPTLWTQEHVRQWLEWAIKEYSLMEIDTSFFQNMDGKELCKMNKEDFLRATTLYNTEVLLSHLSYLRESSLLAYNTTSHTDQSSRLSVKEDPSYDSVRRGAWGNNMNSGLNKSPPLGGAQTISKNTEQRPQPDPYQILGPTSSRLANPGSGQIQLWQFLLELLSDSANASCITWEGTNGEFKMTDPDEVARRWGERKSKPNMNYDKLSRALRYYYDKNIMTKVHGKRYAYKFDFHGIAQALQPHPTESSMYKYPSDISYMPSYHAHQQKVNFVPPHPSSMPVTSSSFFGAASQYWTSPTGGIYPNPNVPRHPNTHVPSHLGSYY
Summary of the method: (§1)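 Human transcription factors carrying a GST fusion were produced in yeast, bound to glutathione beads, tagged with DNA barcodes and pooled together with a tag-only sample. Each pool was held with 200 nmole of a random double-stranded 16-mer DNA library in Tris/NaCl/DTT/glycerol buffer for 30 min at room temperature, then washed, crosslinked in 0.1% formaldehyde, proximity-ligated with BsaI/T4 ligase (1 h, 37 °C), PCR-amplified and sequenced on an Illumina NextSeq500. Binding signal is the read frequency of each hexamer for a given factor divided by its frequency in the tag-only sample.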

HSF1 = HSF1 (Homo sapiens, UniProt Q00613 1-529); conditions: protein: recombinant; tags: N-terminal GST; chain copies: 3; dsDNA, one strand shown
Summary of the method: as §1

ETV2 = molecular target: T2, ETV2 (Homo sapiens, UniProt O00321 1-342); conditions: protein: recombinant; tags: N-terminal GST; dsDNA, one strand shown
T2 sequence: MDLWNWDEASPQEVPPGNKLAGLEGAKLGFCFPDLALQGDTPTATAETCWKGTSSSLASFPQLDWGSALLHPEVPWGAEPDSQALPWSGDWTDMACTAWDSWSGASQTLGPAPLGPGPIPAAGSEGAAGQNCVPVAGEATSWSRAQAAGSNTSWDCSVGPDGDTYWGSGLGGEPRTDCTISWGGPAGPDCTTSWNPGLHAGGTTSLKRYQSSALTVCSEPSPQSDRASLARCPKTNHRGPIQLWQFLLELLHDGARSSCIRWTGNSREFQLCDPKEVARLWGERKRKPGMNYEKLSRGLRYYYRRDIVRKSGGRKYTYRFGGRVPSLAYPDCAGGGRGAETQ
Summary of the method: as §1

CRX = CRX (Homo sapiens, UniProt O43186 1-299); conditions: protein: recombinant; tags: N-terminal GST; dsDNA, one strand shown
Summary of the method: as §1

SPI1 = SPI1 (Homo sapiens, UniProt P17947 1-270); conditions: protein: recombinant; tags: N-terminal GST; dsDNA, one strand shown
Summary of the method: as §1

FEV = molecular target: T3, FEV (Homo sapiens, UniProt Q99581 1-238); conditions: protein: recombinant; tags: N-terminal GST; dsDNA, one strand shown
T3 sequence: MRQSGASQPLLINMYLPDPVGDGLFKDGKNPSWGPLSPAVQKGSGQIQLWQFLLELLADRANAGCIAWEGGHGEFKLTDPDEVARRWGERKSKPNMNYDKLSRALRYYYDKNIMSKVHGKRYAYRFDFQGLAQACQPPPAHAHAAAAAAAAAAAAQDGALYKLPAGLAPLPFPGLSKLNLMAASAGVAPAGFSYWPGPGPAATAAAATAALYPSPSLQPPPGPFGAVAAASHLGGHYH
Summary of the method: as §1

ELF5 = molecular target: T4, ELF5 (Homo sapiens, UniProt Q9UKW6-2 1-255); conditions: protein: recombinant; tags: N-terminal GST; dsDNA, one strand shown
T4 sequence: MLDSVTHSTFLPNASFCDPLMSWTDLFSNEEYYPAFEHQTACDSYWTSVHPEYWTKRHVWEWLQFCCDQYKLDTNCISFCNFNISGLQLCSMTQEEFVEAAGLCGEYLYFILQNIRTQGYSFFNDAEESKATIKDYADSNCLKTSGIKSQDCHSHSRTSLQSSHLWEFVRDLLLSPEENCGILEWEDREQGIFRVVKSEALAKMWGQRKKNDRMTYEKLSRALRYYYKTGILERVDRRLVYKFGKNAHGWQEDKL
Summary of the method: as §1

Chain of HSF1 (Q00613 whole entry): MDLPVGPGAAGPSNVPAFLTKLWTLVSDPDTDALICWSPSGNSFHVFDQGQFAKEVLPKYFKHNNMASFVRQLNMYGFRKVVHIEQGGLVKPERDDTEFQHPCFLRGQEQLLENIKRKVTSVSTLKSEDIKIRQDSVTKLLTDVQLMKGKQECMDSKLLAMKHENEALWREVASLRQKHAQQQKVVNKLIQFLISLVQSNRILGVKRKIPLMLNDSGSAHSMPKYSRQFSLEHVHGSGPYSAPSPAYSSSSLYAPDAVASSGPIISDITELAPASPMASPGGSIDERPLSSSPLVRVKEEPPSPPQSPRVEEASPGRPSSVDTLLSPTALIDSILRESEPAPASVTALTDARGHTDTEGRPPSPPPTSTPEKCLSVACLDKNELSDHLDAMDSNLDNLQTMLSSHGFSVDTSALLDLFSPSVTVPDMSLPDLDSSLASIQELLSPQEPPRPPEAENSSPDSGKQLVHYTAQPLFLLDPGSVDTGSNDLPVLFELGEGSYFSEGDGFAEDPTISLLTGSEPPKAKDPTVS
Chain of CRX (O43186 whole entry): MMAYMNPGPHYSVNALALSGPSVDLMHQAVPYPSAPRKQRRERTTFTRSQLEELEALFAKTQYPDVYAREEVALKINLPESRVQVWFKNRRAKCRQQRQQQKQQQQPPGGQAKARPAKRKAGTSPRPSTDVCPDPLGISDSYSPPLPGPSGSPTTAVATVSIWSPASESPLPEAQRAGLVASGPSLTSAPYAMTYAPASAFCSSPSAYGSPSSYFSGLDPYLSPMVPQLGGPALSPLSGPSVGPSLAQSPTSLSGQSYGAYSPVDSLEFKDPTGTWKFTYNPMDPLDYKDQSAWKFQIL

Sequence | binding signal (FLI1) | binding signal (HSF1) | binding signal (ETV2) | binding signal (CRX) | binding signal (SPI1) | binding signal (FEV) | binding signal (ELF5)
CTAGAA | 1.06 fold enrichment (6-mer frequency, TF over GST control) | 6.29 fold enrichment (6-mer frequency, TF over GST control) | 1.03 fold enrichment (6-mer frequency, TF over GST control) | 2.13 fold enrichment (6-mer frequency, TF over GST control) |  |  | 
GATCAA | 1.01 fold enrichment (6-mer frequency, TF over GST control) | 1.25 fold enrichment (6-mer frequency, TF over GST control) | 1.19 fold enrichment (6-mer frequency, TF over GST control) | 1.52 fold enrichment (6-mer frequency, TF over GST control) |  |  | 
TCAATC | 1.08 fold enrichment (6-mer frequency, TF over GST control) | 1.13 fold enrichment (6-mer frequency, TF over GST control) | 1.13 fold enrichment (6-mer frequency, TF over GST control) | 1.33 fold enrichment (6-mer frequency, TF over GST control) | 1.06 fold enrichment (6-mer frequency, TF over GST control) |  | 
GTTCGC | 1.06 fold enrichment (6-mer frequency, TF over GST control) | 1.12 fold enrichment (6-mer frequency, TF over GST control) | 1.11 fold enrichment (6-mer frequency, TF over GST control) |  | 1.04 fold enrichment (6-mer frequency, TF over GST control) | 1.06 fold enrichment (6-mer frequency, TF over GST control) | 1.01 fold enrichment (6-mer frequency, TF over GST control)
ATAAGT | 1.08 fold enrichment (6-mer frequency, TF over GST control) | 1.28 fold enrichment (6-mer frequency, TF over GST control) | 1.05 fold enrichment (6-mer frequency, TF over GST control) | 1.79 fold enrichment (6-mer frequency, TF over GST control) | 1 fold enrichment (6-mer frequency, TF over GST control) |  | 
TAAAGG | 1.04 fold enrichment (6-mer frequency, TF over GST control) | 1.15 fold enrichment (6-mer frequency, TF over GST control) |  | 1.56 fold enrichment (6-mer frequency, TF over GST control) | 1.03 fold enrichment (6-mer frequency, TF over GST control) | 1.02 fold enrichment (6-mer frequency, TF over GST control) | 1.1 fold enrichment (6-mer frequency, TF over GST control)
CCCCAG | 1.07 fold enrichment (6-mer frequency, TF over GST control) | 1.03 fold enrichment (6-mer frequency, TF over GST control) | 1.04 fold enrichment (6-mer frequency, TF over GST control) |  | 1.04 fold enrichment (6-mer frequency, TF over GST control) |  | 
TGATTA | 1.07 fold enrichment (6-mer frequency, TF over GST control) | 1.58 fold enrichment (6-mer frequency, TF over GST control) | 1.07 fold enrichment (6-mer frequency, TF over GST control) | 2.23 fold enrichment (6-mer frequency, TF over GST control) |  |  | 1.03 fold enrichment (6-mer frequency, TF over GST control)
TTAGAT | 1.05 fold enrichment (6-mer frequency, TF over GST control) | 1.49 fold enrichment (6-mer frequency, TF over GST control) | 1.16 fold enrichment (6-mer frequency, TF over GST control) | 2.04 fold enrichment (6-mer frequency, TF over GST control) |  | 1.01 fold enrichment (6-mer frequency, TF over GST control) | 
AGCTAG | 1.05 fold enrichment (6-mer frequency, TF over GST control) | 1.21 fold enrichment (6-mer frequency, TF over GST control) | 1.12 fold enrichment (6-mer frequency, TF over GST control) | 1 fold enrichment (6-mer frequency, TF over GST control) | 1.08 fold enrichment (6-mer frequency, TF over GST control) |  | 
TGATAG | 1.14 fold enrichment (6-mer frequency, TF over GST control) | 1.02 fold enrichment (6-mer frequency, TF over GST control) | 1.09 fold enrichment (6-mer frequency, TF over GST control) | 1.01 fold enrichment (6-mer frequency, TF over GST control) | 1.01 fold enrichment (6-mer frequency, TF over GST control) |  | 
ATTCGG | 1.01 fold enrichment (6-mer frequency, TF over GST control) | 1.11 fold enrichment (6-mer frequency, TF over GST control) |  |  |  |  | 
GCTGCA | 1.09 fold enrichment (6-mer frequency, TF over GST control) |  | 1.01 fold enrichment (6-mer frequency, TF over GST control) |  | 1 fold enrichment (6-mer frequency, TF over GST control) | 1.01 fold enrichment (6-mer frequency, TF over GST control) | 
CGCGAT | 1.02 fold enrichment (6-mer frequency, TF over GST control) | 1.23 fold enrichment (6-mer frequency, TF over GST control) | 1.17 fold enrichment (6-mer frequency, TF over GST control) | 1.1 fold enrichment (6-mer frequency, TF over GST control) | 1.09 fold enrichment (6-mer frequency, TF over GST control) |  | 1.04 fold enrichment (6-mer frequency, TF over GST control)
GTCACG | 1.09 fold enrichment (6-mer frequency, TF over GST control) |  |  |  | 1.05 fold enrichment (6-mer frequency, TF over GST control) |  | 
TACAGC | 1.06 fold enrichment (6-mer frequency, TF over GST control) |  | 1.12 fold enrichment (6-mer frequency, TF over GST control) | 1.07 fold enrichment (6-mer frequency, TF over GST control) |  | 1.01 fold enrichment (6-mer frequency, TF over GST control) | 1.07 fold enrichment (6-mer frequency, TF over GST control)
CGCCAT | 1.08 fold enrichment (6-mer frequency, TF over GST control) |  |  |  | 1.08 fold enrichment (6-mer frequency, TF over GST control) |  | 1.03 fold enrichment (6-mer frequency, TF over GST control)
TTGGAA | 1.01 fold enrichment (6-mer frequency, TF over GST control) | 1.32 fold enrichment (6-mer frequency, TF over GST control) | 1.02 fold enrichment (6-mer frequency, TF over GST control) | 1.07 fold enrichment (6-mer frequency, TF over GST control) |  |  | 
TAGGTA | 1.02 fold enrichment (6-mer frequency, TF over GST control) | 1.03 fold enrichment (6-mer frequency, TF over GST control) |  | 1.22 fold enrichment (6-mer frequency, TF over GST control) |  | 1 fold enrichment (6-mer frequency, TF over GST control) | 
TAGTTG | 1.04 fold enrichment (6-mer frequency, TF over GST control) |  | 1.01 fold enrichment (6-mer frequency, TF over GST control) | 1.03 fold enrichment (6-mer frequency, TF over GST control) |  |  | 
TCAGAT | 1.01 fold enrichment (6-mer frequency, TF over GST control) | 1.21 fold enrichment (6-mer frequency, TF over GST control) | 1.08 fold enrichment (6-mer frequency, TF over GST control) | 1.45 fold enrichment (6-mer frequency, TF over GST control) | 1.08 fold enrichment (6-mer frequency, TF over GST control) |  | 1 fold enrichment (6-mer frequency, TF over GST control)
